# Experimental data taken from PMC4336329 (PLoS ONE, 2015).
# In all, about 310,000 compounds went through this assay and about 14,000 (4.5%) showed an effect of 50% or more. The effect is printed as a negative number. The entries come from a sample that favours strong results as a whole.
# Molecular target: human ether-à-go-go-related gene (hERG) potassium channel (human, UniProt Q12809)
# Experiment: primary screen, population patch clamp on CHO cells stably expressing hERG; higher = less effect of the substance
# 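Also: peak tail current of the secondary pulse compared with the same well before compound.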
# Chain of human ether-à-go-go-related gene (hERG) potassium channel (Q12809 whole entry, looked up): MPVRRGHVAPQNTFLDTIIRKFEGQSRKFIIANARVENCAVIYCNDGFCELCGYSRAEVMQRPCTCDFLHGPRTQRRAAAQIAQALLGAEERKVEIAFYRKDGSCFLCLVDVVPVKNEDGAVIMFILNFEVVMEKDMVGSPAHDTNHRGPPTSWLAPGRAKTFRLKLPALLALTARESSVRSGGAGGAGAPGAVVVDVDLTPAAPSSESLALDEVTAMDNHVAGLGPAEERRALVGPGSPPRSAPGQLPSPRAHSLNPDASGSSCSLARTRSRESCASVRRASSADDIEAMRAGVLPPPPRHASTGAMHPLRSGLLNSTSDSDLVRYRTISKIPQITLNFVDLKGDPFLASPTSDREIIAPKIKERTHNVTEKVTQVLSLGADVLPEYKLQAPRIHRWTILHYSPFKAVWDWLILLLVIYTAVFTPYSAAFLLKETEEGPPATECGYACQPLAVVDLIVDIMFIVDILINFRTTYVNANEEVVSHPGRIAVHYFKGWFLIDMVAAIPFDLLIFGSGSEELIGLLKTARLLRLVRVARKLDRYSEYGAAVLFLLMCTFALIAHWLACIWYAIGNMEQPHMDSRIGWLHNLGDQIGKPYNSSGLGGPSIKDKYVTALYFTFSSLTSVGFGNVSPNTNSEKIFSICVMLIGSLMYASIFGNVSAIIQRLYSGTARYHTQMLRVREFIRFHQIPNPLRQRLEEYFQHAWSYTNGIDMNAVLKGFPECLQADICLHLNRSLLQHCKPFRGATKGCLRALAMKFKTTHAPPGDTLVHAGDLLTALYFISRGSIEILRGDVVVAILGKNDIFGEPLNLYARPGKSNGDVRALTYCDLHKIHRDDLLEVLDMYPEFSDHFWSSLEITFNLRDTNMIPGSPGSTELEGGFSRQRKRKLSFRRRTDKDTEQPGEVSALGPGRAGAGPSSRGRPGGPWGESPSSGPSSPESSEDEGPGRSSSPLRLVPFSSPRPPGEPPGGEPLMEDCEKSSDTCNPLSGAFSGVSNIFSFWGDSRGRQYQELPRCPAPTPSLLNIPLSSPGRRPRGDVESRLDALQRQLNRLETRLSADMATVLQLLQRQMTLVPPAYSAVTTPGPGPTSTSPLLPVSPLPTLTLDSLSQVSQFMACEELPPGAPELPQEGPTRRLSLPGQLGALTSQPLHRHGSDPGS
row,SMILES,"hERG current change (%, negative = inhibition) at 10uM [%]"
1,O=C(Cc1cccs1)Nc1nnc(COc2ccccc2)s1,3.05
2,O=C(CN1C(=O)C(c2ccc(F)cc2)=NC12CCCC2)Nc1ccc(F)cc1,-5.39
3,Br.CN1CCN(CC(=O)c2cc(C(C)(C)C)c(O)c(C(C)(C)C)c2)CC1,-13.3
4,COc1ccc(/C=C(\C#N)C(=O)NCc2ccccc2)cc1,19.4
5,COc1ccc(S(=O)(=O)Nc2ccc(-n3cnnn3)cc2)cc1[N+](=O)[O-],0.00208
6,CCN(CC)S(=O)(=O)c1ccc(N2CCCC2)c(NC(=O)c2ccncc2)c1,-22.6
7,O=C1CSC(c2ccc(F)cc2)N1c1nc2ccccc2s1 (centres unmarked),-20.8
8,O=C(CCC(=O)N1CCCc2ccccc21)N1CCN(S(=O)(=O)c2ccccc2)CC1,-9.26
9,CCc1ccccc1NC(=O)c1cc(S(=O)(=O)N(C)C)ccc1N1CCCC1,-32.2
10,Cc1ccc(NC(=O)CN(C)C(=O)c2ccc(Sc3nncn3C)c([N+](=O)[O-])c2)cc1,-40.3
11,O=C(NCc1ccccc1F)C1CCCN(C(=O)Nc2ccccc2)C1 (centres unmarked),3.18
12,Cc1ccc(-c2cc(C(=O)N3CCN(c4ccc(F)cc4)CC3)c3ccccc3n2)o1,-35.7
13,O=C(NC1CCCCC1)C(c1ccncc1)N(Cc1ccc(F)cc1)C(=O)c1ccccn1 (centres unmarked),-5.49
14,CC(C)C(NC(=O)c1ccc2c(c1)OCO2)C(=O)N/N=C\c1ccco1 (centres unmarked),2.3
15,C/C(=N\OC(=O)Nc1ccccc1)c1ccc(C)cc1,-15.9
16,CCn1c(=N)n(CC(O)COc2cccc(C)c2)c2ccccc21.Cl (centres unmarked),-58.6
17,Cc1ccc(NC(=O)c2nc[nH]c2C(=O)NCCCCCNC(=O)OC(C)(C)C)cc1,-15.2
18,COc1ccc(C(=O)C2CCCN(Cc3cccn3-c3cccnc3)C2)cc1OC (centres unmarked),-62.9
19,CC(C(Sc1ccccc1N)c1ccccc1)[N+](=O)[O-] (centres unmarked),7.82
20,CS(=O)(=O)Nc1ccc(C2=NN(S(=O)(=O)c3ccccc3)C(c3cccs3)C2)cc1 (centres unmarked),-70.3
21,CC(C)c1ccc(N(C(=O)c2csnn2)C(C(=O)NC2CCCC2)c2ccncc2)cc1 (centres unmarked),-57.8

row,SMILES,"hERG current change (%, negative = inhibition) at 10uM [%]"
1,O=C(Nc1ccc(F)cc1F)N1CCCN(c2ccc([N+](=O)[O-])cn2)CC1,-50.2
2,CC1(C)CC2CC(C)(CN2C(=O)c2ccccc2)C1 (centres unmarked),8.08
3,CC1(C)CC(=O)C(CC(=O)N2CCC(Cc3ccccc3)CC2)C(=O)C1,34.8
4,CCNCc1ccccc1OCc1ccccc1.Cl,-3.77
5,C/C(=N\NC(=O)CNc1cccc2ccccc12)c1ccc(Br)s1,6.57
6,COc1ccc(C(OCC(O)CN2CCC(O)CC2)c2ccc(OC)cc2)cc1 (centres unmarked),-48
7,Cc1ccc(-n2c(/C=C/c3ccc4c(c3)OCO4)nc3ccccc3c2=O)cc1,-50.4
8,Cc1ccc(C)c(Cn2c(=O)n(CCCC(=O)NCc3ccco3)c(=O)c3ccccc32)c1,0.892
9,O=[N+]([O-])c1ccc(C2=NN(CCO)C(=Nc3ccc(OC(F)(F)F)cc3)SC2)cc1,-13.5
10,CC(=O)Oc1ccc2c(C)c(CC(C)O)c(=O)oc2c1 (centres unmarked),6.98
11,O=S(=O)(c1ccccc1)c1nc(-c2cccs2)oc1NCCCn1ccnc1,-75.1
12,CCc1ccc(NC(=O)CNS(=O)(=O)c2c(C)noc2C)cc1,-2.28
13,CCOc1ccccc1CNCCc1ccc2c(c1)OCO2.Cl,-32.8
14,CCN(C(=O)CSc1nc2ccccc2o1)C1CCS(=O)(=O)C1 (centres unmarked),-3.25
15,N#Cc1nc(-c2ccco2)oc1NCCCN1CCOCC1,-54.9
16,FC(F)(F)c1cccc(Cc2noc(CN3CCSCC3)n2)c1,0.814
17,Cc1nc(SCC(=O)N2CCOCC2)c2c(=O)n(C)c(=O)n(C)c2n1,0.699
18,CC1=C(C(=O)Nc2ccccn2)C(c2ccccc2)n2ncnc2N1 (centres unmarked),13.7
19,C/C=C(/C)C(=O)O[C@@H]1[C@H](OC(=O)C=C(C)C)c2c(ccc3ccc(=O)oc23)OC1(C)C,-0.258
20,CC(=O)Nc1ccc(N2CCN(Cc3ccccc3)CC2)cc1,-14.6
21,Cc1ccc(S(=O)(=O)CC(=O)N2CCN(c3ccc(F)cc3)CC2)cc1,-51.5

row,SMILES,"hERG current change (%, negative = inhibition) at 10uM [%]"
1,O=C(COc1ccc(F)cc1)N(Cc1cccs1)C1CCS(=O)(=O)C1 (centres unmarked),-33.4
2,Cc1cc(=O)n(C)c(=O)n1CCCCCCOc1cccc([N+](=O)[O-])c1,-69.3
3,CCCCN1C2CCCC1CC(NC(=O)c1cccc(OC)c1)C2 (centres unmarked),-19.3
4,CNC(=O)/C=C/c1cccc(C(F)(F)F)c1,4.99
5,CC(C)N1CCN(CCCc2ccccc2)CC1CCO (centres unmarked),-4.39
6,COC(=O)c1sccc1-n1cc(C#N)c(=O)n(C)c1=O,17.9
7,Cc1ccc2c(c1)c(=O)c1c3n2CCN(CC2CO2)C3CC1 (centres unmarked),4.27
8,CCn1c(SCC(=O)NCc2ccc3c(c2)OCO3)nnc1-c1ccco1,-5.03
9,COc1ccc(S(=O)(=O)N2CCCCCC2)cc1C(=O)N(C)Cc1cccs1,-40.5
10,CCOC(=O)C1(CCc2ccccc2)CCN(Cc2ccc(OC)cc2)CC1,-77.5
11,CCC1CCCCN1C(=O)CCn1c(=O)oc2ccccc21 (centres unmarked),-17.7
12,CC(=O)N1CCN(c2ccc([N+](=O)[O-])cc2C#N)CC1,-88
13,Cc1ccc(C(=O)NCCNS(=O)(=O)c2ccccc2)cn1,12.7
14,N=C1C(c2nc(-c3ccc(Cl)cc3)cs2)=C(O)CN1NC(=O)c1ccc(O)cc1,4.02
15,COc1ccccc1-c1noc(CCC(=O)Nc2ccccc2Cl)n1,-4.71
16,COc1ccc(/C=C/c2nc3sc4c(c3c(=O)o2)CCC4)cc1,4.28
17,COCCN1CCN(C(=O)C2CCC(=O)N(CCc3ccccc3)C2)CC1 (centres unmarked),5.79
18,Cc1ccc(S(=O)(=O)N2CCN(C(=O)CCC(=O)NCc3ccc(F)cc3)CC2)cc1,-24
19,CN1CCN(c2oc(-c3ccccc3)nc2S(=O)(=O)c2ccc(Br)cc2)CC1,-68.6
20,C=C(C)CC1(NC(C)c2ccccc2)CCCCC1 (centres unmarked),4
21,N#CC(C#N)=C1C=CC=CN1/C(=C\c1ccco1)C(=O)c1ccccc1,-57.8

row,SMILES,"hERG current change (%, negative = inhibition) at 10uM [%]"
1,CCCCCCCn1c(=N)n(CC(O)c2ccco2)c2ccccc21.Cl (centres unmarked),-86.9
2,COc1ccc(-n2c(SCC(=O)NNC(=O)c3ccc(C)cc3)nnc2-c2ccncc2)cc1,-58.6
3,O=C(c1cc(-c2ccc(Cl)cc2)nc2ccccc12)N1CCOCC1,-68.8
4,COc1ccc(OC)c(S(=O)(=O)NCCc2csc(-c3cccnc3)n2)c1,4.92
5,CCN(CCO)C(=O)C12CCC(C)(C(=O)C1)C2(C)C (centres unmarked),-9.66
6,COC(=O)[C@@H]1Cc2c([nH]c3ccccc23)C(C)N1C(=O)c1ccccc1 (some centres unmarked),3.27
7,O=C(COc1ccc(Br)cc1)N1CCN(Cc2c[nH]c3ccccc23)CC1.O=C(O)C(=O)O,-57.9
8,O=C(CSc1ccccn1)N1CCN(c2ccccc2)CC1,7.55
9,CC(Oc1ccc(F)cc1F)C(=O)NNC(=S)NCC1CCCO1 (centres unmarked),9.12
10,COc1ccc(NC(=S)N2CCN(Cc3cccc(F)c3)CC2)c(OC)c1,-6.36
11,CCc1cc(C(=O)N2CCN(c3ccccn3)CC2)sc1C,-3.12
12,CC(=O)N(CN1C(=O)CCC1=O)c1cccc(Cl)c1,-17
13,Cc1ccc(C)c(N2N=C(C(=O)Nc3ccccc3N3CCCC3)CCC2=O)c1,3.97
14,Cc1ccnc(OC(C(=O)O)C(OCCc2ccccc2)(c2ccccc2)c2ccccc2)n1 (centres unmarked),23.2
15,Cc1ccnc(NC(=O)C2CCN(S(=O)(=O)c3ccc(C)c(C)c3)CC2)c1,4.97
16,CCOC(C[n+]1c(-c2ccccc2)cc(C)cc1-c1ccccc1)OCC.[O-][Cl+3]([O-])([O-])[O-],3.9
17,CCOC(=O)Cn1c(=O)oc2cc(S(=O)(=O)N3CCCc4ccccc43)ccc21,-26.9
18,CC(c1ccccc1)C1C(C#N)=C(N)OC2=C1C(=O)CC(C)(C)C2 (centres unmarked),-56.9
19,CC(=O)NCCOC(=O)c1nn(Cc2ccccc2)c(=O)c2ccccc12,-22.4
20,COc1ccc(/C=C(/NC(=O)c2ccc(OC)c(OC)c2)C(=O)NCCCn2ccnc2)cc1,11.5
